{
  "source": "paper PMC7883291",
  "experiment_in_all_cases": "cross-link between two proteins; cross-linking mass spectrometry",
  "key": {"[1]": {"target": "Cytochrome b-c1 complex subunit 2, mitochondrial (UniProt P23004)", "sequence (P23004 whole entry, one chain of several)": "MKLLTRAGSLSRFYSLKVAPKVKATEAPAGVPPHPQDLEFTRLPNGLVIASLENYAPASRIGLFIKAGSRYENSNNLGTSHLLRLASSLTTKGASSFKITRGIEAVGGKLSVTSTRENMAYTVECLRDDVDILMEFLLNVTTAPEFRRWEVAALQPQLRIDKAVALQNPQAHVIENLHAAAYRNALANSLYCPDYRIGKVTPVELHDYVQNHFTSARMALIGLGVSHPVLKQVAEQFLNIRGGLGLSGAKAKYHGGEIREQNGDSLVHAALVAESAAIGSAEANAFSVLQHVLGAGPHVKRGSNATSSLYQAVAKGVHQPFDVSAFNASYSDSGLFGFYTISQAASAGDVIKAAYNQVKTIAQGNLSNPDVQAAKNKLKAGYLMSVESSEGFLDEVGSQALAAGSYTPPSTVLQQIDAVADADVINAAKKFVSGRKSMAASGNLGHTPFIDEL"}, "[2]": {"target": "NADH dehydrogenase [ubiquinone] 1 alpha subcomplex subunit 1 (UniProt Q02377)", "sequence (Q02377 whole entry, one chain of several)": "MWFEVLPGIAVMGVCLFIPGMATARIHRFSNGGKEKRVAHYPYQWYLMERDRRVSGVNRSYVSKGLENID"}, "[3]": {"target": "NADH dehydrogenase [ubiquinone] 1 alpha subcomplex subunit 13 (UniProt Q95KV7)", "sequence (Q95KV7 whole entry, one chain of several)": "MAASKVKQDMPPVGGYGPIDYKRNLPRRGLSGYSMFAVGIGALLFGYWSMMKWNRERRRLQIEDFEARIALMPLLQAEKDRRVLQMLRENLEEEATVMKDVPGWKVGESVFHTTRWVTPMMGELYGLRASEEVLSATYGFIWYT"}, "[4]": {"target": "NADH dehydrogenase [ubiquinone] 1 alpha subcomplex subunit 7 (UniProt Q05752)", "sequence (Q05752 whole entry, one chain of several)": "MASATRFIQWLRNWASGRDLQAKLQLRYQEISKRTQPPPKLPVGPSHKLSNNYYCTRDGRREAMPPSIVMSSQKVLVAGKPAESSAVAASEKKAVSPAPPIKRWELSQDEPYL"}, "[5]": {"target": "NADH dehydrogenase [ubiquinone] 1 beta subcomplex subunit 11, mitochondrial (UniProt Q8HXG5)", "sequence (Q8HXG5 whole entry, one chain of several)": "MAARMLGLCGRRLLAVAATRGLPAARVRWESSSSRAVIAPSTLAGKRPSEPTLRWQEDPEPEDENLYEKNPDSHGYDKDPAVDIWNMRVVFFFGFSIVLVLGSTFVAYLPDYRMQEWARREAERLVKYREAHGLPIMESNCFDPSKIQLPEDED"}, "[6]": {"target": "NADH dehydrogenase [ubiquinone] 1 beta subcomplex subunit 4 (UniProt P48305)", "sequence (P48305 whole entry, one chain of several)": "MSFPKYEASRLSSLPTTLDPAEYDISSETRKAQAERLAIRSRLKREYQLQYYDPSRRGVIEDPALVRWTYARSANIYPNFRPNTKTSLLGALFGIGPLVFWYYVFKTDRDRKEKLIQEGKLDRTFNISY"}, "[7]": {"target": "NADH dehydrogenase [ubiquinone] iron-sulfur protein 4, mitochondrial (UniProt Q02375)", "sequence (Q02375 whole entry)": "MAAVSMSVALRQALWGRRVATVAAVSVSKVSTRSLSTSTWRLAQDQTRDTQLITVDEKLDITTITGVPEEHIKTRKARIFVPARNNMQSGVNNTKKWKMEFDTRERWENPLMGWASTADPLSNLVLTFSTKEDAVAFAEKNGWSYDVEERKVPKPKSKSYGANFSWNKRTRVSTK"}},
  "data": [
    {"substance": "Cytochrome c1, heme protein, mitochondrial, P00125", "values": [
      {"measurement": "listed as a hit", "setting": "[1]", "result": "yes"}
    ]},
    {"substance": "Cytochrome b-c1 complex subunit 7, P00129", "values": [
      {"measurement": "listed as a hit", "setting": "[1]", "result": "yes"}
    ]},
    {"substance": "NADH dehydrogenase [ubiquinone] 1 alpha subcomplex subunit 8, P42029", "values": [
      {"measurement": "listed as a hit", "setting": "[2]", "result": "yes"}
    ]},
    {"substance": "NADH dehydrogenase [ubiquinone] iron-sulfur protein 5, Q02379", "values": [
      {"measurement": "listed as a hit", "setting": "[3]", "result": "yes"}
    ]},
    {"substance": "NADH dehydrogenase [ubiquinone] 1 alpha subcomplex subunit 5, P23935", "values": [
      {"measurement": "listed as a hit", "setting": "[4]", "result": "yes"}
    ]},
    {"substance": "NADH dehydrogenase [ubiquinone] 1 beta subcomplex subunit 9, Q02369", "values": [
      {"measurement": "listed as a hit", "setting": "[5]", "result": "yes"}
    ]},
    {"substance": "NADH dehydrogenase [ubiquinone] 1 beta subcomplex subunit 8, mitochondrial, Q02372", "values": [
      {"measurement": "listed as a hit", "setting": "[5]", "result": "yes"}
    ]},
    {"substance": "Cytochrome b-c1 complex subunit 1, mitochondrial, P31800", "values": [
      {"measurement": "listed as a hit", "setting": "[6]", "result": "yes"}
    ]},
    {"substance": "NADH dehydrogenase [ubiquinone] iron-sulfur protein 3, mitochondrial, P23709", "values": [
      {"measurement": "listed as a hit", "setting": "[7]", "result": "yes"}
    ]},
    {"substance": "NADH dehydrogenase [ubiquinone] 1 alpha subcomplex subunit 6, Q02366", "values": [
      {"measurement": "listed as a hit", "setting": "[7]", "result": "yes"}
    ]}
  ]
}
